# Bioassay records: PubChem BioAssay, National Center for Advancing Translational Sciences (NCATS)
# Shiga toxin inh = Shiga toxin inhibition | Vero cells, Shiga toxin protein synthesis inhibition reporter | inhibition, % at 38.7 µM | actives 9.2% (n = 290,000) | AID 2315; in the data active = inhibition mostly above about 28%, no sharp cut-off; inactive = mostly below about 43%; note: 0% is about no effect
# Pf growth 48h = inhibits P. falciparum growth in the first generation, 48 h; AID 504832; actives 5.9% (n = 310,000); Potency, µM (doses to about 28.7 µM), for the others: at the highest dose activity change, negative = inhibition, hits mostly inhibitors; P. falciparum luciferase growth in erythrocytes, 48 h; note: potency is the fitted concentration of half-maximal effect; % is set by controls: 0 for no effect and ±100 for the full control effect
#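 In quantitative HTS format, infected erythrocytes bearing luciferase-reporter parasites were treated for a single generation at 37 C. Luminescence after adding detection reagent served as the growth measure.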
# AMA1 RON2 block = inhibitors of Plasmodium falciparum AMA1-RON2 interaction. AlphaScreen AMA1-biotinylated RON2 peptide binding. Potency, µM (highest dose often 58.2 µM), for the others: top-dose activity change, negative = inhibition, actives largely listed as inhibitors. actives 0.2% (n = 360,000). AID 720542;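 note: potency is the fitted concentration of half-maximal effect; 0% = vehicle wells and -100% = peptide control; nearly all actives have a fitted effect of over 45% in size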
#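 AMA1 (3D7) with his tag at 25 nM final met compounds first, then biotinylated RON2 peptide at 25 nM; detection used donor plus acceptor beads, 10 µg/mL apiece, read by AlphaScreen after 30 min at room temperature.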
# SARS PLP yeast = inhibitors of SARS-CoV papain-like protease in yeast; S. cerevisiae expressing SARS-CoV PLpro, growth rescue; Potency, µM (series often up to 32.9 µM), inactives show at the highest dose activity, positive = growth rescue, hits mostly activators; actives 0.19% (n = 330,000); AID 485353; calls by dose curve; note: potency is the fitted concentration of half-maximal effect; 0% is about no effect; nearly all actives have a fitted effect of over 55% in size
# Cycloheximide cs = counter-screen hit for Shiga toxin inhibitors, cycloheximide; cell reporter, cycloheximide protein synthesis inhibition counterscreen; max response, %; actives 12% (n = 300,000); AID 2314; in the data active = max response mostly above about 13%, no sharp cut-off; inactive = mostly below about 14%; note: read at 38.3 µM for the half of the compounds with a filed dose; 0% is about no effect
# Pf growth 96h = P. falciparum growth inhibition at 96 hour, primary screen for plastid delayed-death inhibitors | AID 504834 | actives 6.9% (n = 320,000) | Potency, µM (series often up to 28.7 µM), without a hit: at the highest dose activity change, negative = inhibition, actives largely listed as inhibitors | P. falciparum luciferase reporter growth, 96 h; note: potency is the fitted concentration of half-maximal effect; % is set by controls: 0 for no effect and ±100 for the full control effect
#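 Two parasite generations (96 h, 37 C, 5% CO2) of compound exposure in infected erythrocytes (0.05% parasitemia, 2% hematocrit). Luciferase-reporter P. falciparum; decreased luminescence indicates inhibited growth, aimed at apicoplast-acting delayed death.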
# Active calls of the source: *; i = inactive; ? = inconclusive; . = no result given; + = active, no number; [ ] = remark or other dose. Only some compounds are listed: those with a hit (about 19% of all), similar ones and a draw of the others. Unless noted, calls come from the whole dose curve; as a rule, active = well fitted curve in the direction sought with a large enough effect; inconclusive = small, poorly fitted or top-dose-only effect, or another doubt; inactive = no such curve, though single readings can be large; an effect the other way counts as inactive or inconclusive.
SMILES,Shiga toxin inh,Pf growth 48h,AMA1 RON2 block,SARS PLP yeast,Cycloheximide cs,Pf growth 96h
CN(CC(=O)Nc1ccc(F)cc1)C(=O)Cn1cnc2ccc([N+](=O)[O-])cc2c1=O,.,.,-8%,3%,.,.
CC(NC(=O)c1cccnc1Sc1ccccc1)c1ccc(S(N)(=O)=O)cc1 (stereo not drawn),-25,13%,13%,-4%,-1,-22%
Cc1ccc2c(c1)c1ncnc(N3CCOCC3)c1n2C,94*,?,12%,6%,28*,?
O=C(Cc1ccc(F)cc1)NCCS(=O)(=O)N1CCN(c2cccc(Cl)c2)CC1,.,6%,2%,-3%,.,-19%
CC(C)(C)c1ccc(C(=O)NC(=S)NCc2ccco2)cc1,71,?,55%,2%,24*,10%
COc1ccc(S(=O)(=O)N2CCc3ccccc32)cc1C(=O)O,.,1%,11%,0%,-4,91%
CC1C/C(=N/Nc2nc3ccccc3[nH]2)CC(C)(C)C1 (stereo not drawn),69*,3.7µM*,81%,5%,33*,2.1µM*
CCc1ccc(CN2CCN(C(=O)Cc3ccccc3)CC2)cc1,-1,-7%,-26%,0%,4,33%
Clc1ccc2c(N3CCOCC3)ccnc2c1,.,9%,-10%,-4%,-2,11%
COCC(C)N1C(=O)Cc2c1nc(N)c1c(N)nc(N3CCN(c4ccccc4F)CC3)c(C#N)c21 (stereo not drawn),-3,5.9µM*,50%,-2%,6,1.3µM*
COc1ccc(NC(=S)NCc2ccc(S(N)(=O)=O)cc2)c(OC)c1,-9,10%,-5%,12%,-4,43%
COc1ccc(CN2C(=O)c3cccnc3C2Nc2cc(Cl)ccc2OC)cc1 (stereo not drawn),-8,5.2µM*,?,0%,3,?
COc1ccc(S(=O)(=O)N2CCc3ccccc32)cc1C(=O)NCCc1ccccn1,-15,10µM*,-4%,-4%,6,?
Nc1ccc(CN2CCOCC2)cc1,-7,11%,-6%,0%,6,?
O=c1oc2ccccc2cc1-c1nnc(-c2cccc(Br)c2)o1,26,7%,-4%,-2%,-3,-30%
CC(Oc1ccc(F)cc1)C(=O)Nc1ccc2ccccc2c1 (stereo not drawn),10,.,8%,7%,11,35%
CSCCC(NC(=O)c1ccccc1)C(=O)N1CCN(C(c2ccccc2)c2ccccc2)CC1 (stereo not drawn),-5,?,-17%,0%,1,1.9µM*
O=C(CCCn1c(SCc2cc(=O)n3cc(Cl)ccc3n2)nc2ccccc2c1=O)NCC1CCCO1 (stereo not drawn),-1,6.6µM*,1%,1%,-4,10µM*
O=C(NCCc1c[nH]c2ccccc12)/C(=C\c1cccs1)NC(=O)c1ccccc1,-3,?,-15%,5%,-2,15µM*
CC(C)c1ccc(NC(=S)NN2CCN(C)CC2)cc1,18,13%,2%,0%,1,-31%[1.15 µM]
COc1ccc(OC)c(NC(=O)c2cnn(-c3ccccc3)c2C)c1,27,?,-4%,-21%,8,?
CCOc1ccc2[nH]c(=O)c(CN(CCN3CCCC3)C(=S)Nc3ccccc3OCC)cc2c1,-7,6.6µM*,-3%,0%,1,?
O=C(Oc1cc(Cl)cc(Cl)c1)c1cnc2n(c1=O)CCS2,-2,1%,18%,-1%,1,13%
CC1(C)NC(=O)N(CCOCCOc2ccccc2)C1=O,12,.,4%,1%,10,20%
Cc1ccc(C2=NNC(C(O)C(O)C(O)C(O)CO)S2)cc1 (stereo not drawn),56*,.,42%,-3%,25*,97%
SMILES,Shiga toxin inh,Pf growth 48h,AMA1 RON2 block,SARS PLP yeast,Cycloheximide cs,Pf growth 96h
CCN1CCN(Cc2ccc(NC(=O)c3ccc(C)c(NC(=O)C(=O)c4c[nH]c5ccccc45)c3)cc2C(F)(F)F)CC1,-17,0.37µM*,?,-8%,-11,0.41µM*
CC(=O)c1sc(NS(=O)(=O)c2ccc(C)cc2)nc1-c1ccccc1,-6,14%,-6%,11%,4,-28%
C(=C/c1nccc2c1[nH]c1ccccc12)/c1ccc2c(c1)OCO2,40*,2.9µM*,20%,-17%,37,-4%
Cc1ccc(Cn2ccc(NC(=O)c3cc(-c4ccco4)on3)n2)cc1,14,10µM*,-2%,9%,14,19%
c1cc(-c2noc(CCC3CCCC3)n2)ccn1,15,?,-3%,-3%,17*,?
O=C(O)c1ccc(-c2nnn(Cc3cccc(C(F)(F)F)c3)n2)cc1,-8,18%,2%,0%,0,18%
C[C@@H]1CCC2[C@@H](C)[C@@H](O)O[C@@H]3O[C@@]4(C)CC[C@@H]1[C@@]23OO4 (stereo partly drawn),.,0.0005µM*,.,.,.,0.0004µM*
COc1ccccc1Oc1cc(C#N)c(C#N)cc1-n1nnc2ccccc21,-23,9.3µM*,11%,-11%,-3,2.3µM*
Cc1nn(-c2ccccc2)c2c1C(c1ccc(F)cc1F)C(C#N)=C(N)O2 (stereo not drawn),-6,-26%,-1%,-13%,-1,.
CC1Cc2ccccc2N1S(=O)(=O)c1ccc2c(c1)n(C)c(=O)c(=O)n2C (stereo not drawn),-9,9.3µM*,19%,2%,-3,?
CCOC(=O)C1CCN(Cc2ccc3ccccc3c2)CC1,-10,-1%,?,-4%,1,13µM*
CCN1CCN(C(=O)C2CCN(S(=O)(=O)c3ccc4c(c3)NC(=O)C(C)S4)CC2)CC1 (stereo not drawn),-8,?,6%,2%,4,2.9µM*
COc1ccc(-c2cc(CCCC(=O)NCc3ccccn3)no2)cc1,21,.,60%,-7%,34*,?
CCOC(=O)C1CCCN(C(=O)CC(C)c2ccccc2)C1 (stereo not drawn),169*,116%,-7%,3%,101*,-15%
O=C(COC(=O)COc1cccc(C(F)(F)F)c1)NC(=O)NC1CCCCC1,.,2%,-14%,-7%,.,-4%
Cn1c(=O)c2c(ncn2CC(O)CNc2ccc(F)cc2)n(C)c1=O (stereo not drawn),-8,?,-6%,0%,1,-15%
Cc1ccc(N=Nc2c(O)n(CN3CCOCC3)c3ccccc23)cc1,106*,-1%,-7%,-6%,63*,i
CCCCC(CC)COC1(c2ccccc2)OC(=O)c2ccccc21 (stereo not drawn),23,9.3µM*,12%,-23%,0,8.3µM*
O=C(c1ccco1)N1CCN(Cc2nnnn2C2CCCCC2)CC1,-9,-7%,-10%,0%,-6,32%
Cc1ccc(/C(O)=C2\C(=O)C(=O)N(C)C2c2ccc(F)cc2)cc1 (stereo not drawn),-5,64%,-5%,2%,-2,?
